Assay outcomes as filed in PubChem.
Pf growth 96h: Primary qHTS for delayed death inhibitors of the malarial parasite plastid, 96 hour incubation | AID 504834, 2011 | 320,000 tested, 6.9% active | Potency, µM (series often up to 28.7 µM), for the others: at the top dose activity change, negative = inhibition, hits mostly inhibitors | P. falciparum luciferase reporter growth, 96 h; note: % is set by controls: 0 for no effect and ±100 for the full control effect
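Parasite growth measured via integrated firefly luciferase reporter in P. falciparum. Infected erythrocytes at 2% hematocrit, 0.05% parasitemia final were treated 96 hours at 37 C under 5% CO2, and luminescence was read.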
AmpC inh no detg: qHTS Inhibitors of AmpC Beta-Lactamase (assay without detergent) | P00811 | AmpC nitrocefin hydrolysis, absorbance 480 nm, 0.0001% Triton | AID 485341, 2010 | Potency, µM (series often up to 57.1 µM), inactives show at the highest dose activity change, negative = inhibition, actives largely listed as inhibitors | 330,000 tested, 0.52% active;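 note: plate controls were no compound for no effect and no enzyme for full effect; nearly all actives have a fitted effect of over 20% in size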
Target sequence (P00811 whole entry, looked up): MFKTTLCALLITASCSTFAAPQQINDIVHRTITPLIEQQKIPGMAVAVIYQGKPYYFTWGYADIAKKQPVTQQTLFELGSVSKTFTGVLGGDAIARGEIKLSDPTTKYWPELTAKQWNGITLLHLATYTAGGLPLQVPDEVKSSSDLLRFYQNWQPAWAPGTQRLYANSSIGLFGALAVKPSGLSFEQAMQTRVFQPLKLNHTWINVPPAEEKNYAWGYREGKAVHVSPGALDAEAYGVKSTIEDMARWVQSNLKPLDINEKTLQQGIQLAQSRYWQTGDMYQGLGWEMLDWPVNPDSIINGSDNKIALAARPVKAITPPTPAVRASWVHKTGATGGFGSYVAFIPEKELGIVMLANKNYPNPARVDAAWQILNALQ
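AmpC (5.3 nM in the dispensed reagent) in 20 mM phosphate pH 7.0 with 0.01% (detergent screen) or 0.0001% Triton X-100 was preincubated with compounds for 15 min at room temperature. Nitrocefin was then added from an 800 uM solution, and hydrolysis was followed at 480 nm.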
SARS PLpro yeast: qHTS of Yeast-based Assay for SARS-CoV PLP. Potency, µM (doses to about 32.9 µM), without a hit: at the top dose activity, positive = growth rescue, hits mostly activators. AID 485353, 2010. S. cerevisiae expressing SARS-CoV PLpro, growth rescue. 330,000 tested, 0.19% active; calls by dose curve; note: 0% is about no effect; nearly all actives have a fitted effect of over 55% in size
Pf growth 48h: Primary qHTS for delayed death inhibitors of the malarial parasite plastid, 48 hour incubation. AID 504832, 2011. 310,000 tested, 5.9% active. Potency, µM (doses to about 28.7 µM), inactives show at the top dose activity change, negative = inhibition, actives largely listed as inhibitors. P. falciparum luciferase growth in erythrocytes, 48 h; note: % is set by controls: 0 for no effect and ±100 for the full control effect
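Compounds are pin-transferred into medium, infected erythrocytes (2% hematocrit, 0.1% parasitemia final) are added, and plates sit one parasite generation at 37 C in 5% CO2. Detection reagent is then added and luminescence measured.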
AmpC inh detg: qHTS Inhibitors of AmpC Beta-Lactamase (assay with detergent). P00811. AmpC hydrolysis of nitrocefin, absorbance 480 nm, 0.01% Triton. Potency, µM (series often up to 114 µM), inactives show at the highest dose activity change, negative = inhibition, most hits filed as inhibitors. 370,000 tested, 0.041% active;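 note: 0% = no-compound wells and -100% = no-enzyme wells; nearly all actives have a fitted effect of over 25% in size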
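AmpC (5.3 nM in the dispensed reagent) in 20 mM phosphate pH 7.0 with 0.01% (detergent screen) or 0.0001% Triton X-100 was preincubated with compounds for 15 min at room temperature. Nitrocefin was then added from an 800 uM solution, and hydrolysis was followed at 480 nm.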
Sm TGR block: qHTS Assay for the Inhibitors of Schistosoma Mansoni Peroxiredoxins; AID 485364, 2010; Schistosoma mansoni thioredoxin glutathione reductase (TGR), Q962Y6; purified TGR, DTNB reduction, TNB absorbance 405 nm; 360,000 tested, 3% active; Potency, µM (doses to about 114 µM), for the others: at the top dose activity change, negative = inhibition, hits mostly inhibitors; note: % is set by controls: 0 for no effect and ±100 for the full control effect; nearly all actives have a fitted effect of over 60% in size
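TGR 20 nM + NADPH 100 uM (dispensed conc.), cpd preinc 15 min RT; start with NADPH (500 uM addition) then DTNB (15 mM addition). Kinetic TNB absorbance, 405 nm filter. Four-parameter Hill fit across titration.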
* marks the source's active call; other numbers are inactive results; ? = inconclusive; . = not tested or not shown. Compounds with a hit are over-represented: about 12% of the library has one in this group of screens. Unless noted, calls come from the whole dose curve; as a rule, active = well fitted curve in the direction sought with a large enough effect; inconclusive = small, poorly fitted or top-dose-only effect, or another doubt; inactive = no such curve, though single readings can be large; an effect the other way counts as inactive or inconclusive. Potency is the fitted concentration of half-maximal effect.

SMILES	Pf growth 96h	AmpC inh no detg	SARS PLpro yeast	Pf growth 48h	AmpC inh detg	Sm TGR block
Cc1c(/C(Cc2ccccc2)=N/O)c2ccccc2n1C	10µM*	-9%	13%	?	5%	-27%
Cc1c(C(=O)O)cccc1-c1ccc(/C=C2/NC(=O)N(c3ccccc3)C2=O)o1	8%	-12%	1%	33%	6%	-27%
CCn1c(N)c(C(=O)NCCOC)sc1=S	-4%	-6%	7%	.	-2%	4%
COc1ccc(/C=C/c2c(-c3ccc(OC)cc3)oc3ccc(-c4ccc(OC)cc4)cc23)cc1	?	-24%	-9%	8%	?	-5%
Cc1ccc(-c2csc3nc(-c4ccncc4)[nH]c(=O)c23)cc1	4%	-16%	1%	-5%	?	4%
O=c1cc(-c2cccc(F)c2)[nH]c2ccccc12	?	-30%	2%	?	-8%	-8%
Cc1cc(C(=O)Nc2cc(C)n(Cc3ccc(Cl)cc3)n2)no1	?	-9%	-13%	0.93µM*	-5%	0%
CCOC(=O)C1CCCN(C(=O)c2ccc(CS(=O)(=O)Cc3ccccc3C)o2)C1 (centres undefined)	143%	22%	-2%	-27%	1%	28µM*
CCCn1c(/N=C/c2ccccc2O)nc2ccccc21	?	-12%	0%	43%	4%	-20%
CCOC(=O)c1cccc(Nc2nc(-c3cccnc3)nc3ccccc23)c1	8.3µM*	30%	-3%	13µM*	-4%	6%
Cc1ccc(CNC(=O)CSc2nc3n[nH]c(C)c3c(=N)n2-c2cccc(C)c2)cc1	9.3µM*	106%	-3%	.	5%	-1%
O=C(C[n+]1ccccc1)N/N=C/c1ccc(Cl)cc1	7.4µM*	-28%	3%	?	?	-5%
CC(=O)Nc1ccc(C(=O)OCc2ccc(Br)cc2)cc1	-6%	10%	-69%	?	-5%	-7%
CCOC(=O)Cn1c(=O)oc2cc(S(=O)(=O)N3CCN(c4ccccc4F)CC3)ccc21	.	.	.	.	-15%	-2%
CN(Cc1cccnc1)C(=O)c1cc(S(=O)(=O)Nc2ccccc2F)ccc1Cl	3%	-9%	4%	5%	1%	2%
CC(C)(C)NC(=O)Cn1c(=O)oc2cc(S(=O)(=O)N3CCc4ccccc43)ccc21	1.5µM*	-26%	2%	.	?	-30%
Cc1c(-c2ccc(Cl)cc2)c(=O)oc2c(CN3CCN(C)CC3)c(O)ccc12	.	.	.	.	16%	3%
COc1ccc(NC(=O)CCN2CCCC(C)C2)cc1 (centres undefined)	.	-13%	3%	11%	2%	89µM*
CCOC(=O)c1cccc(NC(=O)NCCc2c(C)nn(C)c2C)c1	.	.	.	.	11%	4%
CCCN1C(=O)/C(=C/c2ccc(C)o2)NC1=S	?	-44%	-3%	-7%	2%	6.3µM*
CC(C)[C@@H](C(=O)N1CCCC1)N1C(=O)N2CCc3c([nH]c4ccccc34)[C@@]2(C)C1=O	10µM*	128%	-6%	?	-11%	-16%
O=C(CCNS(=O)(=O)c1ccccc1)NNC(=O)COc1ccccc1F	.	-14%	1%	.	.	.
Cc1cccc(-c2oc3ccccc3c2-c2ccc3c(c2)OCO3)c1	9.3µM*	-35%	-2%	?	?	-14%
COc1ccccc1NS(=O)(=O)c1ccc(NC(=O)N2CCCCC2)cc1	18%	-19%	-5%	-6%	-3%	-7%
